Counter-ions that a name gives are not always drawn.
system: MARIMO; experiment: cell viability relative to vehicle control; higher = less cytotoxic; settings: 10 µM; SRSF2 genotype: SRSF2 P95H/wt
Procedure, shortened: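 Screening covered the Selleck bioactive, kinase and epigenetic probe libraries, less identity-inconsistent compounds, on CRISPR-edited mutant clones and isogenic wild-type clones of four leukaemia lines. Cells, at 2000 per well in 50 µL medium, received a single 10 µM acoustically dispensed dose. After 48 h the supernatant was removed and CellTiter-Glo luminescence was read. Viability was analysed in Genedata Screener as percent of the on-plate vehicle control.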

In order of rising cell viability:
1. CC(C)n1nc(-c2cc3cc(O)ccc3[nH]2)c2c(N)ncnc21 [Torkinib (PP242)]  23.1%
2. CN[C@H]1CC[C@@H](c2ccc(Cl)c(Cl)c2)c2ccccc21 [Sertraline HCl]  41.7%
3. Clc1ccc(CSC(Cn2ccnc2)c2ccc(Cl)cc2Cl)cc1 (configuration not stated) [Sulconazole Nitrate]  46.5%
4. O=C(Nc1ccccc1)N1CCN(c2nc(-c3ccccc3)ns2)CC1  87%
5. O=C1C[C@@H](c2ccccc2)Oc2cc(O)cc(O)c21 [Pinocembrin]  96.4%
6. COc1cc(C(=O)O)ccc1O [Vanillic acid]  98.9%
7. CC1OC(OC2C(OC3CCC4(C)C(CCC5(C)C4CC=C4C6CC(C)(C)CCC6(C(=O)OC6OC(COC7OC(CO)C(O)C(O)C7O)C(O)C(O)C6O)CCC45C)C3(C)CO)OCC(O)C2O)C(O)C(OC2OC(CO)C(O)C(O)C2O)C1O (configuration not stated) [Macranthoidin A]  100%
8. COc1ccc2c3c1O[C@H]1C[C@@H](O)C=C[C@@]31CCN(C)C2 [Galanthamine]  102%
9. CC1(C)O[C@@H]2C[C@H]3[C@@H]4CCC5=CC(=O)C=C[C@]5(C)[C@H]4[C@@H](O)C[C@]3(C)[C@]2(C(=O)CO)O1 [Desonide]  102%
10. C[C@H](N=C(NC#N)Nc1cccc2ncccc12)c1ccccc1  104%
11. OC[C@H]1O[C@@](CO)(O[C@H]2O[C@H](CO)[C@@H](O)[C@H](O)[C@H]2O)[C@@H](O[C@H]2O[C@H](CO)[C@@H](O)[C@H](O)[C@H]2O)[C@@H]1O [D-(+)-Melezitose]  105%
12. CC1(C)[C@@H](O)CC[C@]2(C)[C@H]3C(=O)C=C4[C@@H]5C[C@@](C)(C(=O)O)CC[C@]5(C)CC[C@@]4(C)[C@]3(C)CC[C@@H]12 [Enoxolone (Glycyrrhetin)]  109%

Reference: the supplement of paper PMC10981050
